# Experimental data from PubChem BioAssay AID720550 (National Center for Advancing Translational Sciences (NCATS), 2013).
# Records with an inconclusive call do not appear. Active and inactive are the calls of the source. Calls come from the whole dose curve; as a rule, active = well fitted curve in the direction sought with a large enough effect; inconclusive = small, poorly fitted or top-dose-only effect, or another doubt; inactive = no such curve, though single readings can be large or run the other way.
# Assay: qHTS for Inhibitors of Bloom's syndrome helicase (BLM): Thiazole Orange DNA Binding Counterscreen for SAR.
# Details: fluorescence; Potency: Thiazole orange DNA displacement; series mostly up to 57.1 µM; activity change, negative = displacement: at the top concentration
# Source text: Human RecQ DNA helicases participate in maintenance of genome stability and DNA repair. While other types of helicases have been explored as targets for drug development, members of the RecQ family have remained less well characterized. Mutations of the Bloom helicase gene have been associated with the rare human genetic disease called Bloom syndrome. […] Moreover, identified inhibitors can be used in cells and animal models to examine the consequences of inhibition on the survival of cancer cells where it has been shown that BLM plays an important role.
# A fluorescence-based, biochemical assay in 1536 well format was developed to evaluate inhibition of BLM DNA unwinding activity. This assay was used to screen the MLPCN library. The resulting compounds were subjected to orthogonal and secondary biochemical assays to triage the initial hits, to classify compounds based on mode of action and to derive structure activity relationships (SARs) of candidate effectors. The Thiazole Orange (ThO) DNA binding (TO-binding) is used to eliminate inhibitors that operate via nonspecific DNA binding. This displacement assay is miniaturized for a 1536-well format and utilizes a ThO dye bound to unlabeled DNA. Inactivation or no significant activity is the desired outcome for this assay.
# NIH Chemical Genomics Center [NCGC]
# NIH Molecular Libraries Probe Centers Network [MLPCN]
# Assay Submitter (PI): Opher Gileadi, Structural Genomics Consortium, University of Oxford, UK
# Compounds were added to a 4 uL mixture of 50 nM DNA and 100 nM ThO via pintool transfer. The fluorescence signal (excitation 480 nm, emission 530 nm) was measured after 15 min incubation at room temperature using the ViewLux CCD imager.
Structure (SMILES),"activity change, negative = displacement",Potency
O=C(Nc1ccc(Br)c(Br)c1)Nc1nnc(-c2cccnc2)s1,89.9% (inactive),
N/C(=N\c1nnc(-c2ccncc2)s1)Nc1ccc(F)c(C(F)(F)F)c1,,inactive
Cc1ccccc1-c1nnc(NC(=O)Nc2ccc3ccccc3c2)s1,70.1% (inactive),
O=C(Nc1ccc2ccccc2c1)Nc1nnc(C2CCCCC2)s1,199% (inactive),
CC(C)(C)NC(=O)Nc1nnc(-c2ccncc2)s1,7.57% (inactive),
O=C(Nc1cc(C(F)(F)F)cc(C(F)(F)F)c1)Nc1nnc(-c2ccncc2)s1,3.51% (inactive),
COc1ccc(-c2nnc(NC(=O)Nc3ccc4ccccc4c3)s2)cc1OC,141% (inactive),
O=C(Nc1ccc(-n2ccnc2)c(F)c1)Nc1nnc(-c2ccncc2)s1,-6.18% (inactive),
O=C(NCc1ccccc1)Nc1nnc(-c2ccncc2)s1,-0.576% (inactive),
COc1ccc(OC)c(-c2nnc(NC(=O)Nc3ccc4ccccc4c3)s2)c1,37.6% (inactive),
O=C(Nc1ccc(Br)c(Br)c1)Nc1cccc(-c2ccncc2)n1,15.3% (inactive),
N#Cc1cc(NC(=O)Nc2nnc(-c3ccncc3)s2)ccc1-c1cn[nH]c1,-13.8% (inactive),
O=C(Nc1ccc(F)c(C(F)(F)F)c1)Nc1nnc(-c2ccncc2)s1,,inactive
O=C(Nc1ccc(N2CCOCC2)c(F)c1)Nc1nnc(-c2ccncc2)s1,-24.6% (inactive),
CCOC(=O)c1cccc(NC(=O)Nc2nnc(-c3ccncc3)s2)c1,91.3% (inactive),
O=c1c(Nc2ccc(Cl)c(Cl)c2)c(Nc2nnc(-c3ccncc3)s2)c1=O,,4.57 µM (active)
CCCCCCNC(=O)Nc1nnc(-c2ccncc2)s1,-0.682% (inactive),
CC(=O)c1cccc(NC(=O)Nc2nnc(-c3ccncc3)s2)c1,218% (inactive),
Cc1cc(NC(=O)Nc2nnc(-c3ccncc3)s2)ccc1C#N,12.5% (inactive),
O=C(Nc1ccc(Cl)c(Cl)c1)Nc1ccc(-c2ccncc2)s1,-4.46% (inactive),

Structure (SMILES),"activity change, negative = displacement",Potency
O=C(Nc1ccc(Cl)nc1)Nc1nnc(-c2ccncc2)s1,6.38% (inactive),
O=C(Nc1ccc2c(c1)OCCO2)Nc1nnc(-c2ccncc2)s1,88% (inactive),
O=C(Nc1ccc2ccccc2c1)Nc1nnc(-c2ccc(Cl)cc2)s1,-23.2% (inactive),
O=C(Nc1ccc2ccccc2c1)Nc1cccc(-c2ccncc2)n1,1.01% (inactive),
O=C(Nc1ccc(Cl)c(Cl)c1)Nc1nnc(NC2CCNCC2)s1,-3.25% (inactive),
O=C(Nc1ccc2ccccc2c1)Nc1nnc(-c2ccc(F)cc2)s1,-25.5% (inactive),
O=C(Nc1nnc(-c2ccncc2)s1)Nc1ccc(Cl)c2ccccc12,-7.44% (inactive),
O=C(Nc1ccc2ccccc2c1)Nc1nnc(-c2ccc(Cl)cc2Cl)s1,95.4% (inactive),
O=C(Nc1ccc(Cl)c(Cl)c1)Nc1nnc(N2CCNCC2)s1,-21.8% (inactive),
O=C(Nc1ccc2ccccc2c1)Nc1nnc(-c2ccccc2Cl)s1,154% (inactive),
O=C(Nc1ccc(F)c(F)c1)Nc1nnc(-c2ccncc2)s1,3.39% (inactive),
Cc1cc(NC(=O)Nc2nnc(-c3ccncc3)s2)ccc1F,-8.28% (inactive),
O=C(Nc1ccc(Cl)c(Cl)c1)Nc1nnc(-c2cccnc2)s1,-0.0445% (inactive),
CC(C)(C)c1cccc(NC(=O)Nc2nnc(-c3ccncc3)s2)c1,-29.7% (inactive),
O=C(Nc1ccc(-c2nc3ccccc3[nH]2)cc1)Nc1ccc2c(c1)CCCO2,91.4% (inactive),
Cc1cnccc1-c1nnc(NC(=O)Nc2ccc(F)c(C(F)(F)F)c2)s1,122% (inactive),
O=C(Nc1nnc(-c2ccncc2)s1)Nc1ccc(Cl)cc1Cl,10% (inactive),
O=C(Nc1ccc(Cl)c(C(F)(F)F)c1)Nc1cccc(-c2ccncc2)n1,76.7% (inactive),
O=C(Nc1ccc(F)nc1)Nc1nnc(-c2ccncc2)s1,19.6% (inactive),
O=S(=O)(Cc1ccc(Cl)c(Cl)c1)Nc1nnc(-c2ccncc2)s1,7.75% (inactive),
